# Results from PubChem BioAssay (NCATS).
# Records with an inconclusive call do not appear. Unmarked numbers belong to inactive results. Activity calls are given as the source filed them. Unless noted, calls come from the whole dose curve.
# Target: Peroxisome proliferator-activated receptor delta (Homo sapiens) (UniProt Q03181)
# Assay: qHTS assay for small molecule agonists of peroxisome proliferator-activated receptor delta signaling (AID 588534);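 note: 0% = DMSO basal wells and 100% = positive control agonist at 10 µM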
# Settings: HEK293T PPARdelta-UAS-bla, beta-lactamase ratio, 18 h; series mostly up to 76.7 µM; activation: at the top concentration
# Procedure, shortened: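 Cell-based beta-lactamase reporter assay run in agonist mode: cells seeded and incubated 5 hrs at 37 C, compounds added and incubated 18 hrs at 37 C. CCF4 dye fluorescence read after 2 hrs at RT; EC50 and efficacy from Hill fits.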
# Peroxisome proliferator-activated receptor delta (Homo sapiens), sequence (Q03181 whole entry, looked up): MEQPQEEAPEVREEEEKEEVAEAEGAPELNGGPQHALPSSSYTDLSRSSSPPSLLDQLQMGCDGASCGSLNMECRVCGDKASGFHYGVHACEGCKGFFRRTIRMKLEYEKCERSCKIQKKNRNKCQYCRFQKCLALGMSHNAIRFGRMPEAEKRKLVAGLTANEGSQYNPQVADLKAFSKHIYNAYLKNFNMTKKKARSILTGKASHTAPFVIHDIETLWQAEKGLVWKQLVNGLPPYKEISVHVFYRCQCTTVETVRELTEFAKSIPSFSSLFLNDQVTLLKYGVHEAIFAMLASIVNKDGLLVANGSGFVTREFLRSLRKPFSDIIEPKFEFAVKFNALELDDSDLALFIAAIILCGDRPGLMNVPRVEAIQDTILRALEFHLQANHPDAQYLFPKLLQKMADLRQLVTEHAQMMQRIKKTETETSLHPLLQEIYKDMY
SMILES,outcome,activation
CN1[C@H]2CC(OC(=O)[C@H](CO)c3ccccc3)C[C@H]1[C@H]1O[C@H]12 (stereo not given in full),inactive,–
CCCCN(CC)c1c([N+](=O)[O-])cc(C(F)(F)F)cc1[N+](=O)[O-],–,-2.83%
CC(C)=O,–,5.58%

# Target: Thyroid hormone receptor beta (Homo sapiens) (UniProt P10828)
# Sequence (P10828 whole entry, looked up): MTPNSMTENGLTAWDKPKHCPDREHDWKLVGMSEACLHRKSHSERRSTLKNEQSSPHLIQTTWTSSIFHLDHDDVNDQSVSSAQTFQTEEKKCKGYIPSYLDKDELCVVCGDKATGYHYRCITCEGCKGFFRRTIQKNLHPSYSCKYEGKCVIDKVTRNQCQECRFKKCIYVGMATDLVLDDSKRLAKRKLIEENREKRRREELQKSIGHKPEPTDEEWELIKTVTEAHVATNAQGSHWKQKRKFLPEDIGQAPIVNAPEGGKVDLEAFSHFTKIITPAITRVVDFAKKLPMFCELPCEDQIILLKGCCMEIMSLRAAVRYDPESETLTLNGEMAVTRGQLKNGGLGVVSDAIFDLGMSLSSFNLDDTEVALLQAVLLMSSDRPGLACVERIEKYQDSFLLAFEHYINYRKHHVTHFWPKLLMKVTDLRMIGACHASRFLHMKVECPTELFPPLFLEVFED
# Assay: qHTS assay for small molecule agonists of thyroid hormone receptor beta signaling (AID 588545)
# Settings: TR-UAS-bla GripTite HEK 293, beta-lactamase ratio, agonist mode, 18 h; series mostly up to 76.7 µM; activation: at the top concentration
# Procedure, shortened: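 Agonist-mode beta-lactamase reporter assay, HEK 293 cells, 2% charcoal/dextran FBS; cells plated 4 hrs, compound 18 hrs at 37 C, CCF4 2 hrs RT. Normalized to 10 nM T3 (100%) and DMSO (0%); Hill fit gives EC50, efficacy.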
row,SMILES,activation
1,CCCCN(CC)c1c([N+](=O)[O-])cc(C(F)(F)F)cc1[N+](=O)[O-],5.94%
2,CSc1nc(NC(C)C)nc(NC(C)C)n1,10%
3,N#Cc1c(Cl)c(Cl)c(Cl)c(C#N)c1Cl,21.6%

# Tested on: not listed separately
# Assay: S16 Schwann cell PMP22 intronic element beta-lactamase assay (AID 624044); note: nearly all actives have a fitted effect of over 15% in size; note: potency is the fitted concentration of half-maximal effect;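 for ratio activity, negative = inhibition: 0% = DMSO and -100% = potassium clavulanate positive control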
# Settings: S16 rat Schwann cells, PMP22 element beta-lactamase FRET, 24 h; ratio activity, negative = inhibition: at 38.3 µM (top of the series)
# Procedure, shortened: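 Rat S16 Schwann cells with beta-Lac driven by a PMP22 intronic element, compound-treated 24 h at 37 °C. LiveBLAzer FRET B/G read: 460 nm normalized to potassium clavulanate vs DMSO; 535 nm FRET as viability; concentration-effect curves classified.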
SMILES,Potency,"ratio activity, negative = inhibition"
CC[C@]1([C@H]2O[C@@H]([C@@H]3O[C@](O)(CO)[C@@H](C)C[C@H]3C)C[C@H]2C)CC[C@@H]([C@]2(C)CC[C@@]3(C[C@@H](O)[C@@H](C)[C@@H]([C@H](C)[C@H](OC)[C@H](C)C(=O)O)O3)O2)O1,562 nM (active),–
CC(C)=O,–,-4.03%
CNC1=CN(O)C(c2ccccc2)=c2cc(Cl)ccc2=N1,–,1.18%

# Tested on: not listed separately
# Assay: qHTS assay for small molecule agonists of the antioxidant response element (ARE) signaling pathway measured by Nrf2-dependant transcriptional activity - cell viability counter screen (AID 720653; active = well fitted curve in the direction sought with a large enough effect in the repeat runs; an effect the other way counts as inactive or inconclusive; note: potency is the fitted concentration of half-maximal effect; for max response: % is set by controls: 0 for no effect and ±100 for the full control effect)
# Settings: ARE-bla HepG2 viability, CellTiter-Glo ATP luminescence, 16 h; max response: active compounds read low
# Procedure, shortened: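 ARE-bla HepG2 cells treated with compounds for 16 h at 37C; this counter screen measures viability as intracellular ATP by CellTiter-Glo luminescence after 30 min at room temperature.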
SMILES,max response,Potency
CCCCN(CC)c1c([N+](=O)[O-])cc(C(F)(F)F)cc1[N+](=O)[O-],-14.4%,–
CSc1nc(NC(C)C)nc(NC(C)C)n1,9.37%,–
N#Cc1c(Cl)c(Cl)c(Cl)c(C#N)c1Cl,–,70.8 µM (active)

# Tested on: not listed separately
# Assay: qHTS assay for cell viability of HEK293 cells (AID 743288; active = well fitted curve in the direction sought with a large enough effect; an effect the other way counts as inactive or inconclusive; note: nearly all actives have a fitted effect of over 50% in size; note: potency is the fitted concentration of half-maximal effect; for max response: % is set by controls: 0 for no effect and ±100 for the full control effect)
# Settings: ATP luminescence (CellTiter-Glo), 18 h; max response: active compounds read low
# Procedure, shortened: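 Environmental chemicals tested in qHTS format against parental HEK293 cells; 18 h treatment, 37 C; read-out ATP luminescence (CellTiter-Glo), 30 min RT development.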
SMILES,max response,Potency
CCCCN(CC)c1c([N+](=O)[O-])cc(C(F)(F)F)cc1[N+](=O)[O-],-10.2%,–
CSc1nc(NC(C)C)nc(NC(C)C)n1,2.18%,–
N#Cc1c(Cl)c(Cl)c(Cl)c(C#N)c1Cl,–,15.8 µM (active)
